Inconclusive results are not listed. The source made the active and inactive calls. How the source made its calls, unless noted: active means hit-call score of the fitted dose curve at least 0.9, where 1 is the maximum; inactive means score below 0.9.

Test [1] concerns the target Retinoic acid receptor RXR-alpha (Homo sapiens) (UniProt P19793). The experiment in a line: ATG_RXRa_TRANS: Attagene TRANS-FACTORIAL HepG2 Assay for human Retinoid X Receptor alpha (RXRa) (AID 2283012; active means hit-call score of the fitted dose curve at least 0.9, where 1 is the maximum). Put shortly: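 Read-out: fluorescent reporter-transcript fragments quantified by capillary electrophoresis after RT-PCR. Transiently transfected HepG2 cells carrying GAL4-UAS reporters and NR-GAL4 chimeras were exposed to chemical for 24 h; activity scored as increase over DMSO.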

Read-out in test [2]: E-selectin (Homo sapiens) (UniProt P16581)
The experiment in a line: BSK_3C_Eselectin: BioMAP Diversity Plus: 3C Assay for Eselectin Biomarker Activity (AID 2283015).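 On outcome: cell surface E-selectin protein quantified by ELISA 24 h after dosing.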 The conditions noted are these: primary human endothelial cells (HUVEC); actives raise or lower the signal. Put shortly: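 ELISA read-out of E-selectin on endothelial monolayers after 24 h chemical treatment. Human umbilical vein primary cells served as the system, with DMSO defining baseline activity for bidirectional fitting.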

Read-out in test [3]: Interleukin-1 alpha (IL1a), IL1A (gene 3552)
Nature of the test: BSK_BE3C_IL1a: BioMAP Diversity Plus: BE3C Assay for Interleukin-1 alpha (IL1a) Biomarker Activity (AID 2283016). The conditions noted are these: primary human bronchial epithelial cells; actives raise or lower the signal. In outline: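 ELISA read-out of IL-1a from human lung bronchial epithelial primary cells, 24 h post-dose. Gain or loss of signal fitted relative to DMSO negative control.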

Read-out in test [4]: Monocyte Chemoattractant Protein-1 (MCP1), CCL2 (gene 6347)
Nature of the test: BSK_3C_MCP1: BioMAP Diversity Plus: 3C Assay for Monocyte Chemoattractant Protein-1 (MCP1) Biomarker Activity (AID 2283017). The conditions noted are these: primary human endothelial cells (HUVEC); actives raise or lower the signal. Put shortly: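 ELISA read-out of MCP-1 from human umbilical vein endothelial cell cultures harvested 24 h post-dosing. Gain or loss of signal was fitted relative to DMSO.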

Read-out in test [5]: Monocyte Chemoattractant Protein-1 (MCP1), CCL2 (gene 6347)
Nature of the test: BSK_4H_MCP1: BioMAP Diversity Plus: 4H Assay for Monocyte Chemoattractant Protein-1 (MCP1) Biomarker Activity (AID 2283018). The conditions noted are these: primary human endothelial cells (HUVEC); actives raise or lower the signal. Put shortly:
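HUVEC primary cells, 24 h post-dose, MCP-1 by ELISA. Gain or loss of signal fitted bidirectionally vs DMSO baseline. Cytotoxicity: SRB stain (0.1% after 10% TCA fixation), read 560 nm, parallel cultures.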

Read-out in test [6]: Human Leukocyte Antigen - DR isotype (HLADR), HLA-DRA (gene 3122)
Nature of the test: BSK_3C_HLADR: BioMAP Diversity Plus: 3C Assay for Human Leukocyte Antigen - DR isotype (HLADR) Biomarker Activity (AID 2283019). As to conditions: primary human endothelial cells (HUVEC); actives raise or lower the signal. In outline: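 ELISA readout of surface HLA-DR on human umbilical vein endothelium, taken 24 h after chemical treatment. Gain- and loss-of-signal were both fitted relative to DMSO.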

Read-out in test [7]: Interleukin-8 (IL8), CXCL8 (gene 3576)
The experiment in a line: BSK_3C_IL8: BioMAP Diversity Plus: 3C Assay for Interleukin-8 (IL8) Biomarker Activity (AID 2283020). The conditions noted are these: primary human endothelial cells (HUVEC); actives raise or lower the signal. In outline: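 HUVEC, 3C stimulation; 24 h compound exposure; IL-8 read by ELISA; gain or loss of signal fitted relative to DMSO control.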

Read-out in test [8]: Monokine induced gamma interferon (MIG), CXCL9 (gene 4283)
The experiment in a line: BSK_3C_MIG: BioMAP Diversity Plus: 3C Assay for Monokine induced gamma interferon (MIG) Biomarker Activity (AID 2283021).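 On AC50: MIG protein level measured by immunoassay in the treated endothelial cultures.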 As to conditions: primary human endothelial cells (HUVEC); actives raise or lower the signal. In outline:
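HUVEC, 3C system; 24 h chemical exposure; MIG by ELISA; bidirectional fit vs DMSO baseline.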

A short description of test [9]: BSK_3C_SRB: Viability Assessment in the BioMAP Diversity Plus: 3C Assay (AID 2283023).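 Further: fitted both ways against DMSO so a hit may be signal rise or drop.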 The conditions noted are these: primary human endothelial cells (HUVEC). In outline:
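Absorbance at 560 nm of sulforhodamine B-stained (0.1%) total protein served as a cytotoxicity readout in human umbilical vein endothelial cells, 24 h after chemical treatment. Signal was fitted bidirectionally relative to DMSO.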

Read-out in test [10]: Matrix Metallopeptidase 1 (MMP1), MMP1 (gene 4312)
The experiment in a line: BSK_BE3C_MMP1: BioMAP Diversity Plus: BE3C Assay for Matrix Metallopeptidase 1 (MMP1) Biomarker Activity (AID 2283024). The conditions noted are these: primary human bronchial epithelial cells; actives raise or lower the signal. Put shortly:
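ELISA read-out of MMP1 in human lung bronchial epithelial primary cultures, 24 h post-dose; bidirectional curve fit vs DMSO baseline, gain or loss of signal scored.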

The nature of test [11]: BSK_3C_Vis: BioMAP Diversity Plus: 3C Assay for Morphology Visualization (AID 2283025).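 Further: fitted both ways so gain or loss versus DMSO counts.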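 On AC50: light microscopy image of cell morphology used as background control.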 The conditions noted are these: primary human endothelial cells (HUVEC). Put shortly:
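HUVEC, 3C system; light microscopy of morphology at 24 h post-dose. Bidirectional fit vs DMSO baseline. Secondary readout, background-control function.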

Read-out in test [12]: Pselectin, SELP (gene 6403)
The experiment in a line: BSK_4H_Pselectin: BioMAP Diversity Plus: 4H Assay for Pselectin Biomarker Activity (AID 2283026). As to conditions: primary human endothelial cells (HUVEC); actives raise or lower the signal. In outline:
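HUVEC, 24 h chemical exposure; P-selectin read by ELISA. Bidirectional curve fit vs DMSO baseline; gain or loss of signal scored.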

Test [13] is described as follows: BSK_4H_SRB: Viability Assessment in the BioMAP Diversity Plus: 4H Assay (AID 2283027).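 Further: cells exposed to compound for 24 h before staining.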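 On AC50: curves fitted both ways versus DMSO so AC50 may be loss or gain.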 The conditions noted are these: primary human endothelial cells (HUVEC). In outline: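 HUVEC, 24 h post-dose; 10% TCA fix, 0.1% SRB stain, A560 nm. Total protein = overt cytotoxicity, parallel to biomarker read. Bidirectional fit vs DMSO baseline.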
Test [14] is described as follows: BSK_BE3C_SRB: Viability Assessment in the BioMAP Diversity Plus: BE3C Assay (AID 2283028).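 On AC50: fitted both ways so AC50 may mark signal gain or loss versus DMSO.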 The conditions noted are these: primary human bronchial epithelial cells. In outline: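 Cells (human bronchial epithelial, primary) are treated with chemicals, and after 24 h the parallel cultures are fixed in 10% TCA. These are then stained with 0.1% SRB and read at 560 nm. Gain or loss of signal is fitted relative to DMSO.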

Read-out in test [15]: Thrombomodulin, THBD (gene 7056)
Nature of the test: BSK_3C_Thrombomodulin: BioMAP Diversity Plus: 3C Assay for Thrombomodulin Biomarker Activity (AID 2283029). The conditions noted are these: primary human endothelial cells (HUVEC); actives raise or lower the signal. In outline: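 HUVEC, 3C conditions; compound 24 h; thrombomodulin by ELISA; bidirectional curve fit vs DMSO baseline; parallel SRB total-protein staining for cytotoxicity.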

Read-out in test [16]: Urokinase-type plasminogen activator receptor (uPAR), PLAUR (gene 5329)
The experiment in a line: BSK_4H_uPAR: BioMAP Diversity Plus: 4H Assay for Urokinase-type plasminogen activator receptor (uPAR) Biomarker Activity (AID 2283030). The conditions noted are these: primary human endothelial cells (HUVEC); actives raise or lower the signal. Put shortly: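 Cell-surface uPAR ELISA signal, measured 24 h after dosing human umbilical vein endothelial cells, was analyzed with bidirectional fitting relative to DMSO. Parallel SRB staining of total protein tracked overt cytotoxicity.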

Read-out in test [17]: Vascular endothelial growth factor receptor 2 (Homo sapiens) (UniProt P35968)
Nature of the test: BSK_4H_VEGFRII: BioMAP Diversity Plus: 4H Assay for Vascular endothelial growth factor receptor 2 (VEGFR2) Biomarker Activity (AID 2283031).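 On AC50: cell-surface VEGFR2 protein level quantified by ELISA.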 The conditions noted are these: primary human endothelial cells (HUVEC); actives raise or lower the signal. Put shortly:
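ELISA read-out of VEGFRII in primary human umbilical vein endothelium, taken 24 h after chemical treatment. Responses are expressed relative to DMSO, with bidirectional fitting.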

Test [18] has as its target human Retinoid X Receptor beta (RXRb), RXRB (gene 6257) (UniProt P28702). The experiment in a line: ATG_RXRb_TRANS: Attagene TRANS-FACTORIAL HepG2 Assay for human Retinoid X Receptor beta (RXRb) (AID 2283013; active means hit-call score of the fitted dose curve at least 0.9, where 1 is the maximum). In outline:
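Read-out: reporter mRNA induction via RT-PCR plus capillary electrophoresis fluorescence, analysed as signal increase relative to DMSO. Cells were human HepG2, transiently transfected with GAL4-UAS reporter constructs and chimeric receptor-Gal4 fusions, dosed for 24 h.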

Test [19] has as its target human Thyroid Receptor alpha (THRa1), THRA (gene 7067) (UniProt P10827). Nature of the test: ATG_THRa1_TRANS: Attagene TRANS-FACTORIAL HepG2 Assay for human Thyroid Receptor alpha (THRa1) (AID 2283014; active means hit-call score of the fitted dose curve at least 0.9, where 1 is the maximum). Put shortly: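 Reporter transcript induction, read by capillary electrophoresis of 6-FAM-labelled RT-PCR products, reflects activity of a transfected THRa1-Gal4 fusion in HepG2 liver cells. Cells were dosed for 24 h; activity was fitted in the positive direction against DMSO.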

The target of test [20] is human Vitamin D Receptor (VDR), VDR (gene 7421) (UniProt P11473). The experiment in a line: ATG_VDR_TRANS: Attagene TRANS-FACTORIAL HepG2 Assay for human Vitamin D Receptor (VDR) (AID 2283022; active means hit-call score of the fitted dose curve at least 0.9, where 1 is the maximum). In outline:
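Steps: transfect HepG2 with GAL4-UAS-driven reporter constructs; dose compounds 24 h; isolate RNA, reverse-transcribe, PCR-amplify with 6-FAM-labelled primer extension and HpaI digestion; quantify fragments by capillary electrophoresis relative to DMSO.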

Sequence of Retinoic acid receptor RXR-alpha (Homo sapiens) (P19793 whole entry, looked up, the tested form may be a part): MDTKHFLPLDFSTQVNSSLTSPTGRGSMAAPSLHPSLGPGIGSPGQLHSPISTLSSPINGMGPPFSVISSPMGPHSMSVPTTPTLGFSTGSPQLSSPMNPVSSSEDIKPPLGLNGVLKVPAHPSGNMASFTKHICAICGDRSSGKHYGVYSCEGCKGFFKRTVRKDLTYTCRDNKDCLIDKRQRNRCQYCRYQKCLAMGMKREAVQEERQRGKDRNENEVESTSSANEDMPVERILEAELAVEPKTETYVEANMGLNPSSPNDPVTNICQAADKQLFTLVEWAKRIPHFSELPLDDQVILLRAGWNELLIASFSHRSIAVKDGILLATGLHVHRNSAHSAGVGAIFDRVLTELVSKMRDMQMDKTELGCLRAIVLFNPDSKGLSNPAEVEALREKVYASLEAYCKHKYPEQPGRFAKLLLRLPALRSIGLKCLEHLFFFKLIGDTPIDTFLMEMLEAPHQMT
Sequence of human Retinoid X Receptor beta (RXRb), RXRB (gene 6257) (P28702 whole entry, looked up, the tested form may be a part): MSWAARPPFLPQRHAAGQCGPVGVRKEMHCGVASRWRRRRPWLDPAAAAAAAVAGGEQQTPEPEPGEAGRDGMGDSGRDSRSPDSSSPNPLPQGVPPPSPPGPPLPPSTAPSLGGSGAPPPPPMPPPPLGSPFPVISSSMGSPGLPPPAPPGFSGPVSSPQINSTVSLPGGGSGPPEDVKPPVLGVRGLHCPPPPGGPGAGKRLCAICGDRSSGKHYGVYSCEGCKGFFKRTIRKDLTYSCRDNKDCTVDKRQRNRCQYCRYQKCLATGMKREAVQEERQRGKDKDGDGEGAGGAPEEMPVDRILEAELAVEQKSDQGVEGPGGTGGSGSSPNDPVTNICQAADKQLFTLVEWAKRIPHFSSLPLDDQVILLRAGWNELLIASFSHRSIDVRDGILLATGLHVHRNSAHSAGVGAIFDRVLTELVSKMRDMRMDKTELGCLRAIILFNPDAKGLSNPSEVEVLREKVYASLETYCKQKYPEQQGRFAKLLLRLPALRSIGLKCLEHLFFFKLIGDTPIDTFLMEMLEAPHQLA
Sequence of E-selectin (Homo sapiens) (P16581 whole entry, looked up): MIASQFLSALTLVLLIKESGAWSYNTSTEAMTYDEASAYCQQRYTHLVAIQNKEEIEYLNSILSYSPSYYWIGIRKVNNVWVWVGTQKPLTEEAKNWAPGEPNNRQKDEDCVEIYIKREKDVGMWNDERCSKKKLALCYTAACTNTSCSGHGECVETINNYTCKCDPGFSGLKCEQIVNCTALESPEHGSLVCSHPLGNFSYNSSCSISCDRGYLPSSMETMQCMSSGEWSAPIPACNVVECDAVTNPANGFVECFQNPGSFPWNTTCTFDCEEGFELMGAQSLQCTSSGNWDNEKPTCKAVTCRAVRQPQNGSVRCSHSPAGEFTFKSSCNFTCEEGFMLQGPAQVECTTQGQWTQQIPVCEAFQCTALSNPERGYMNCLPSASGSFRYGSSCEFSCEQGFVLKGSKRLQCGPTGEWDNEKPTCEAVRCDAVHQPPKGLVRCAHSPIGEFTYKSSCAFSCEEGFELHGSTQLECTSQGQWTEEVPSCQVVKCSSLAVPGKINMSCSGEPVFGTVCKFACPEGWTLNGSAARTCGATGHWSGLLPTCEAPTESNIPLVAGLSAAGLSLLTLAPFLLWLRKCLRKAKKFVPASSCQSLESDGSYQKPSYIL
Sequence of human Vitamin D Receptor (VDR), VDR (gene 7421) (P11473 whole entry, looked up, the tested form may be a part): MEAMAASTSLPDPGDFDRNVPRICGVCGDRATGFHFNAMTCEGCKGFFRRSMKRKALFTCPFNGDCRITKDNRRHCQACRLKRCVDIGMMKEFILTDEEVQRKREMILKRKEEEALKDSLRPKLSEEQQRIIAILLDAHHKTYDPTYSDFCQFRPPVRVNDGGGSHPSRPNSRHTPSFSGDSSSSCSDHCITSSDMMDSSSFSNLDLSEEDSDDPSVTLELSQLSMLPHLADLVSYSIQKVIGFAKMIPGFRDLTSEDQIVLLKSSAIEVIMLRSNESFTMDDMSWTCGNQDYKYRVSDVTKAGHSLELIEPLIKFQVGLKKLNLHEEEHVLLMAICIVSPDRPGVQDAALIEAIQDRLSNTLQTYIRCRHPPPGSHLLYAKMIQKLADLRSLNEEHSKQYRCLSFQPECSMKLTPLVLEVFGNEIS
Sequence of human Thyroid Receptor alpha (THRa1), THRA (gene 7067) (P10827 whole entry, looked up, the tested form may be a part): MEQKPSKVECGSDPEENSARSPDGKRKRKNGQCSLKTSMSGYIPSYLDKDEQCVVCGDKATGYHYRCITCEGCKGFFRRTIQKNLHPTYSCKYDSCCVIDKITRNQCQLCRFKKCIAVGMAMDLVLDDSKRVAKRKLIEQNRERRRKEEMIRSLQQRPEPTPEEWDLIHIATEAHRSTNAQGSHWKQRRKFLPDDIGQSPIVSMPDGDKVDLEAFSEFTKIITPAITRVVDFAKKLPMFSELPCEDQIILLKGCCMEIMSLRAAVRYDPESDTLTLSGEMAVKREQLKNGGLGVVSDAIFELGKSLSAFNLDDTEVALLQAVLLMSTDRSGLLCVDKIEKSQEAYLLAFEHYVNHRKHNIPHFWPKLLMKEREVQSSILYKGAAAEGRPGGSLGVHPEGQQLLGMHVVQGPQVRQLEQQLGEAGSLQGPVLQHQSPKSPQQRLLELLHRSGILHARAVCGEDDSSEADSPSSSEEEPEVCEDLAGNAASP

Turning to `O=C(Oc1ccc(Br)cc1)N1CCN2CCC1CC2`, the molecule was classed as inactive in [1], in test [2], in [3], in test [4], in test [5] and in test [6]. In addition, the result in [7], in test [8], in test [9], in test [10], in [11] and in test [12] was inactive. Besides, the outcome in test [13], in test [14], in test [15], in test [16] and in test [17] was inactive.
A word on the AC50: it is the concentration at which the activity in the assay is half-maximal. In the case of `CCCCOC(=O)c1ccccc1C(=O)OCc1ccccc1`, the call in test [1], in test [18], in [2], in test [3], in [4] and in test [6] was inactive. Moreover, the result in [7], in [8], in test [9], in test [10], in test [11] and in test [12] was inactive. The result in [13], in test [14], in test [15], in test [16] and in [17] was inactive. Moreover, the AC50 in [5] was 11.8 µM (active).
As for `CC(C)(O)c1cnn2c(-c3ccc(F)c(-c4c(F)cccc4C#N)c3)cnc2n1`, the molecule was classed as inactive in test [1], in test [2], in test [5], in [8], in [10] and in test [16]. The outcome in [17] was inactive. For the same molecule, the AC50 in test [3] was 31.6 µM (active); in test [4] it was 26.4 µM (active); in [6] it was 30.4 µM (active); in [7], 20 µM (active); in [9], 30.4 µM (active); in [11], 37.5 µM (active). Moreover, the AC50 in test [12] was 36.2 µM (active); in [13] it was 28.9 µM (active); in test [14], 29.6 µM (active); in test [15], 22.7 µM (active).
As for `CC(C)(C)OOC(C)(C)CCC(C)(C)OOC(C)(C)C`, the call in [1], in test [2], in test [3], in test [4], in test [5] and in [6] was inactive. Besides, the result in [7], in test [8], in test [9], in test [10], in [11] and in test [12] was inactive. In addition, the result in test [13], in test [14], in test [15], in test [16] and in test [17] was inactive. The AC50 in [18] was 16.4 µM (active).
As for `O=C1CCCO1`, the molecule was classed as inactive in [1], in test [19], in test [2], in [3], in test [4] and in test [5]. The result in test [6], in test [7], in [8], in test [20], in test [9] and in test [10] was inactive. Also, the result in [12], in test [13], in test [14], in test [15], in [16] and in test [17] was inactive. Moreover, the AC50 in test [11] was 16.3 µM (active).
On to `C=CCc1ccc2c(c1)OCO2`, for which the molecule was called inactive in [1], in [18], in [2], in test [3], in test [4] and in test [5]. The result in test [6], in [7], in test [8], in test [9], in test [10] and in test [11] was inactive. Besides, the outcome in test [13], in [14], in test [15], in test [16] and in test [17] was inactive.
On to `Clc1ccc(C(c2ccc(Cl)cc2)C(Cl)Cl)cc1`, for which the AC50 is 33.4 µM (active) in [18]; 29.7 µM (active) in test [2]; 13.9 µM (active) in [4]; 10.2 µM (active) in [5]; 14.4 µM (active) in [6]; 15 µM (active) in test [7]. Also, the AC50 in test [8] is 35.2 µM (active); in [9], 19.3 µM (active); in test [10], 13.7 µM (active); in [11], 37.3 µM (active); in [12], 15.1 µM (active); in test [13], 29.3 µM (active). Also, the figures for the concentration at half-maximal activity (AC50) in [16] and in [17] were 31.4 µM (active) and 26.1 µM (active), respectively. Moreover, the outcome in test [19], in test [3], in test [20], in test [14] and in [15] was inactive.

Values taken from PubChem BioAssay (EPA / NIEHS).
